Measurements from PubChem BioAssay (NCI).
About 83,000 compounds went through this panel and 20% of them were active in at least one assay; those are over-represented in the sample as a whole.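 Testing used 96-well plates and a 48-hour single-concentration exposure. Example: -40 means 40% of the starting cells died.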 A number with no mark means an inactive call. The source made the active and inactive calls. Rule for the calls: active = growth percent below 10; inactive = the rest.

How the values were obtained:
Experiment in all cases: NCI-60 one-dose screen, 48 h (100 = growth as untreated, 0 = no growth, -100 = all killed)
Settings in all cases: 10 µM unless noted
SK-MEL-2 melanoma = tested on: SK-MEL-2 melanoma
EKVX NSCLC = tested on: EKVX NSCLC
SN12C renal = tested on: SN12C renal
UO-31 renal = tested on: UO-31 renal
TK-10 renal = tested on: TK-10 renal
ACHN renal = tested on: ACHN renal
CAKI-1 renal = tested on: CAKI-1 renal
A498 renal = tested on: A498 renal
CCRF-CEM leukemia = tested on: CCRF-CEM leukemia
MOLT-4 leukemia = tested on: MOLT-4 leukemia
SR leukemia = tested on: SR leukemia
RPMI-8226 leukemia = tested on: RPMI-8226 leukemia
OVCAR-8 ovarian = tested on: OVCAR-8 ovarian
OVCAR-5 ovarian = tested on: OVCAR-5 ovarian
OVCAR-4 ovarian = tested on: OVCAR-4 ovarian
SK-OV-3 ovarian = tested on: SK-OV-3 ovarian
IGROV1 ovarian = tested on: IGROV1 ovarian
OVCAR-3 ovarian = tested on: OVCAR-3 ovarian
HS 578T breast = tested on: HS 578T breast
NCI/ADR-RES ovarian = tested on: NCI/ADR-RES ovarian

| Structure (SMILES) | growth (SK-MEL-2 melanoma) | growth (EKVX NSCLC) | growth (SN12C renal) | growth (UO-31 renal) | growth (TK-10 renal) | growth (ACHN renal) | growth (CAKI-1 renal) | growth (A498 renal) | growth (CCRF-CEM leukemia) | growth (MOLT-4 leukemia) | growth (SR leukemia) | growth (RPMI-8226 leukemia) | growth (OVCAR-8 ovarian) | growth (OVCAR-5 ovarian) | growth (OVCAR-4 ovarian) | growth (SK-OV-3 ovarian) | growth (IGROV1 ovarian) | growth (OVCAR-3 ovarian) | growth (HS 578T breast) | growth (NCI/ADR-RES ovarian) |
| --- | --- | --- | --- | --- | --- | --- | --- | --- | --- | --- | --- | --- | --- | --- | --- | --- | --- | --- | --- | --- |
| COc1cc(-c2cc3ncccc3c3nc(OCCN(C)C)c4cccnc4c23)cc(OC)c1OC | 19.8% | 32.8% | 2.68% (active) | -70% (active) | -82.7% (active) | -74.5% (active) | -37.3% (active) | -72.6% (active) | 14.5% | 2.03% (active) | 8.77% (active) | -7.46% (active) | -5.22% (active) | 44.8% | -43.9% (active) | -10.8% (active) | 9.72% (active) | -25.6% (active) | 14.4% | 5.27% (active) |
| COc1ccc(OC)c(-c2c(C#N)c(-c3ccco3)nc3c2c(-c2ccccc2)nn3-c2ccccc2)c1 | 99.4% | 87.1% | 94.6% | 84.1% | 98% | 96.4% | 82.3% | 98.5% | 94.1% | 96.3% | 101% | 96.7% | 96.2% | 95.5% | 103% | 95.8% | 88.9% | 112% | 86.2% | 93.8% |
| CC1(C)C=CC[C@]2(C)[C@H]3CC[C@@H]4[C@H]5[C@H](C(=O)/C=C/c6cccnc6)CC[C@]5(CO)CC[C@@]4(C)[C@]3(C)CC[C@@H]12 | -66.1% (active) | -36.7% (active) | -40% (active) | -100% (active) | -90.7% (active) | -100% (active) | -75.5% (active) | -78.8% (active) | -2.65% (active) | -30.6% (active) | -26.9% (active) | -18.5% (active) | -11.7% (active) | -74.3% (active) | -14.5% (active) | -46.6% (active) | -54.5% (active) | -94.6% (active) | -42.9% (active) | -32.2% (active) |
| O=C1c2cc3c(cc2-c2c1c1ccc(F)cc1c(=O)n2CCCN1CCOCC1)OCO3 | 82.1% | 82.4% | 33.2% | 35.9% | 106% | 4.58% (active) | 17.2% | 59% | 19.6% | 3.65% (active) | 4.41% (active) | 46.1% | 47% | 78.9% | 78.5% | 20.1% | 77.5% | 85.7% | 100% | 36.6% |
| COc1cc2nc(Cl)nc(Nc3cccc(C(=O)/C=C/c4ccc(Cl)cc4)c3)c2cc1OC | 96.4% | 71.7% | 70.5% | 57.1% | 149% | 56% | 51.9% | 77.3% | 19.4% | 33.5% | 10.4% | 0.0429% (active) | 78.9% | 85.5% | 70.8% | 89% | 68.3% | 48.8% | 101% | 65.7% |
| O=C(O[C@@H]1Cc2c(O)cc(O)cc2O[C@@H]1c1cc(O)c(O)c(O)c1)c1cc(O)c2c(c1)OCO2 | 102% | 102% | 98.6% | 92.2% | 88.4% | 112% | 94.4% | 117% | 93% | 81.5% | 72.1% | 99.8% | 103% | 97% | 99.8% | 103% | 107% | 106% | 98.1% | 97.5% |
| COc1cccc(-c2nn(-c3ccccc3)cc2-c2ccnc(NCCNS(=O)(=O)c3ccccc3)c2)c1 | 21% | 47.2% | 36.1% | 14.5% | 43.8% | 28.9% | 43.7% | 47.7% | 12.2% | 12.8% | 12.7% | 19.1% | 27.7% | 72.3% | 39.3% | 43.3% | 33.6% | 42.6% | 46.7% | 23.3% |
| COc1cnc2c(c1)C(=O)c1c-2n(CCCNC(C)C)c(=O)c2cc([N+](=O)[O-])ccc12 | -58.6% (active) | -50% (active) | -54.6% (active) | -75.6% (active) | -63.6% (active) | -84.5% (active) | -71.8% (active) | -84.7% (active) | 2.43% (active) | -15.6% (active) | -7.62% (active) | -25.1% (active) | -47.6% (active) | -46.6% (active) | -68.9% (active) | -66.8% (active) | -56.4% (active) | -74.3% (active) | -31% (active) | -39.9% (active) |
